From PubChem BioAssay AID463200 (Sanford-Burnham Center for Chemical Genomics, 2010) come the findings set out here.

The list shows a part of the results. Values without a mark were called inactive. Active and inactive are the calls of the source. No stated cut-off is given here; in the data, active means z-score above about 6.3; inactive means the rest.

This test can be described thus: toxicity to mouse AML12 liver cells – imaging, DAPI nuclear morphology imaging, counter-screen for hepatic lipid droplet formation project (AID 463200).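 Further: compound exposure lasted overnight at 37 °C before fixation.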 To be noted: AML12 mouse hepatocytes, DAPI nuclear morphology cytotoxicity imaging; at 5 µM; stronger effect = higher value; cells fed 100 µM oleate overnight. (Counterscreens check selectivity or assay interference.)
On to `CCCCN1C(=O)/C(=C/C=C2/C=Cc3ccccc3N2CC)SC1=S`, for which the z-score is -0.15.
On to `CCCN(CCC)c1ccc(C(O)c2nnc(-c3ccccc3)o2)cc1` (stereo unspecified), for which the z-score was -0.662.
Regarding `O=C1Nc2ccc(Br)cc2/C1=N/N=C/C1=C(N2CCOCC2)C(=C\c2ccccc2)/CC1`, the z-score was -1.9.
Under `CCCc1ccc(-c2csc(NC(=O)Cc3cccs3)n2)cc1` stands -0.171; under `CC(NC(=O)c1cccc2ccccc12)c1ccc2c(c1)CCCC2` (stereo unspecified), 8.48 (active); under `O=C(CN1CCc2cc3c(cc2C1)OCCCO3)Nc1ccccc1`, 0.947.
Under `Cc1ccc(N2C(=O)C(NC(=O)c3c(F)cccc3F)(C(F)(F)F)C3=C2CC(C)(C)CC3=O)cc1` (stereo unspecified) stands -0.996; under `COCCCNC(=O)CN1C(=O)CSc2ccc(S(=O)(=O)N3CCOCC3)cc21`, -0.296.
Consider `COc1ccc(/C=C(\NC(=O)c2ccc(OCC(C)C)cc2)C(=O)OCc2ccco2)cc1`, for which the z-score is -0.0226.
Then `CCc1ccc(NC(=O)C(C)OC(=O)/C=C/c2cccc([N+](=O)[O-])c2)cc1` (stereo unspecified), with 1.35.
With `Cc1cc(NC(=O)CSc2nc(C(C)C)nc3sc4c(c23)CCC(C)C4)no1` (stereo unspecified), the z-score was -0.355.
With `CCOc1ccc(CCNC(=O)Nc2ccccc2)cc1OCC`, the z-score was -0.203.
As for `COc1ccc(Cl)cc1NC(=O)CN(C)C(=O)CCCc1c[nH]c2ccccc12`, the z-score was 0.989.
Under `CCOc1ccc(CCNC(=O)CCc2nnc3ccc(N4CCCC4)nn23)cc1OCC` stands -0.773; under `CC(C)(C)NC(=O)Cn1cnc2cc([N+](=O)[O-])ccc2c1=O`, -1.05.
Under `COc1ccc(C(C(=O)NC(C)(C)C)N(Cc2ccc(F)cc2)C(=O)CCC(=O)Nc2cc(C)on2)cc1` (stereo unspecified) stands -0.0925; under `CN(C)c1ccc(Nc2c3c4c(cccc4n(C)c2=O)C(=O)c2ccccc2-3)cc1`, 0.335; under `CCOC(=O)C1=C(CC)OC(N)=C(C#N)C1c1ccc(F)cc1F` (stereo unspecified), -0.275.
As to `COc1cc(/C=N/NC(=O)Nc2ccccc2)ccc1OCCOc1ccccc1C`, the z-score is 4.44.
Under `COc1cccc(/C=C(/CC(=O)Nc2ccc(N3CCOCC3)cc2)c2nc3ccccc3s2)c1` stands 0.0842; under `O=[N+]([O-])c1ccccc1N/N=C1\CCc2ccccc21`, -0.00245.
Under `Cc1c(C(=O)NCc2ccccc2)cnn1-c1ccccc1` stands -0.784; under `CCCN(CCC)c1nc2c(C)cccn2c(=O)c1/C=C1/SC(=S)N(Cc2ccco2)C1=O`, -0.326; under `Cn1c(=O)[nH]c(=O)c2c1nc(N1CCN(C(c3ccccc3)c3ccccc3)CC1)n2CCO`, 0.0379.
As for `COc1ccc(OC)c(-c2csc(-c3cccs3)n2)c1`, the z-score was -0.885.
Under `Cc1cc(C(=O)NC2CCCc3c2cnn3-c2cccc(C)c2C)c(C)o1` (stereo unspecified) stands 0.206.
